Assay [1] in a line: qHTS assay to identify small molecule antagonists of the androgen receptor (AR) signaling pathway using the MDA cell line in the presence of 0.5 nM R1881 - cell viability counter screen (AID 1259242). Note: nearly all actives have a fitted effect of over 45% in size. The method, boiled down:
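qHTS format. MDA-kb2 (MMTV-luc, AR/GR responsive) + cpd + 0.5 nM R1881 final, 16 hr 37C/0% CO2 → CellTiter-Fluor 30 min → fluorescence intensity.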
A general note: qHTS replaces the single test concentration by a dilution series.

Assay [2] has as its target Androgen receptor (Homo sapiens) (UniProt P10275). Briefly: qHTS assay to identify small molecule antagonists of the androgen receptor (AR) signaling pathway using the MDA cell line in the presence of 0.5 nM R1881 (AID 1259243). Note: nearly all actives have a fitted effect of over 50% in size. The method, boiled down: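 Antagonist mode quantitative HTS in MDA-kb2 MMTV-luciferase cells, agonist R1881 at 0.5 nM final, 16 hr exposure at 37C and 0% CO2, luminescent detection.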

Assay [3] concerns the target Estrogen receptor (Homo sapiens) (UniProt P03372). Briefly: qHTS assay to identify small molecule antagonists of the estrogen receptor alpha (ER-alpha) signaling pathway using the BG1 cell line in the presence of 0.1 nM 17-beta-estradiol (AID 1259244). Note: nearly all actives have a fitted effect of over 50% in size. In short, it runs like this: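 Reporter is a stably transfected luciferase under four estrogen responsive elements in VM7Luc4E2 cells expressing native full-length ER-alpha; inhibition of 0.1 nM (final) 17beta-estradiol-driven signal over 22 h is read by luminescence.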

Assay [4] in a line: qHTS assay to identify small molecule HDAC inhibitors (AID 1259364). Note: potency is the fitted concentration of half-maximal effect.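 Note: wild-type HCT-116 cells with endogenous class I/II HDAC activity; nearly all actives have a fitted effect of over 45% in size.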 In short, it runs like this:
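Quantitative high-throughput format: overnight-seeded HCT-116 cells got compounds for 2 hr at 37C; HDAC-Glo I/II reagent added, 30 min RT, luminescence measured.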

A short description of assay [5]: qHTS assay to identify small molecule HDAC inhibitors - cell viability counter screen (AID 1259365). Note: series mostly up to about 92 µM; nearly all actives have a fitted effect of over 50% in size. In short, it runs like this: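 CellTiter-Glo luminescence (30 min, room temperature) reported viability after a 2 h compound exposure at 37 C. Cells: wild-type HCT-116, 1,500 per well, seeded the night before.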
The nature of assay [6]: qHTS assay to identify small molecule agonists of the sonic hedgehog signaling (Shh) pathway - cell viability counter screen (AID 1259366). Note: nearly all actives have a fitted effect of over 50% in size. Note: potency is the fitted concentration of half-maximal effect. In short, it runs like this:
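Cytotoxicity counter screen: CellTiter-Fluor reagent added after 23 h compound exposure, then 1 h at 37C and fluorescence read. Cells were 3T3 Gli1-Luc, seeded 2,000 per well and dosed 4 h post-plating.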

Assay [7] can be described thus: qHTS assay to identify small molecule antagonists of the sonic hedgehog signaling (Shh) pathway - cell viability counter screen (AID 1259367). Note: nearly all actives have a fitted effect of over 55% in size. Note: potency is the fitted concentration of half-maximal effect. In short, it runs like this:
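Tox21 library chemicals were tested on a Gli1-Luc NIH/3T3 clone (2,000 cells/well) stimulated by conditioned medium; viability was quantified as fluorescence from CellTiter-Fluor reagent added at 23 hr.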

A short description of assay [8]: qHTS assay to identify small molecule agonists of the sonic hedgehog signaling (Shh) pathway (AID 1259368; calls by dose curve;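 note: NIH/3T3-derived 3T3Gli1-Luc cells carrying a stable Gli1-driven firefly luciferase reporter; series mostly up to about 92 µM; nearly all actives have a fitted effect of over 15% in size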). In short, it runs like this:
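Quantitative high-throughput format using a Gli1-driven firefly luciferase reporter line derived from NIH/3T3 cells. After a 24 hr compound treatment at 37 C and 5% CO2, luminescence reported Gli1 response element activity.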

Assay [9] can be described thus: qHTS assay to identify small molecule antagonists of the sonic hedgehog signaling (Shh) pathway (AID 1259369; calls by dose curve; note: nearly all actives have a fitted effect of over 45% in size; note: potency is the fitted concentration of half-maximal effect). In short, it runs like this: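 Stable Gli1-Luc reporter NIH/3T3 clone; quantitative HTS in stimulated mode with conditioned medium. Luminescence measured after 24hr compound treatment at 37 C.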
The target in assay [10] is Estrogen receptor beta (Homo sapiens) (UniProt Q92731). Briefly: qHTS assay to identify small molecule agonists of the estrogen receptor beta (ER-beta) signaling pathway (AID 1259377; active = well fitted activation curve with a large enough effect in the signal ratio in the repeat runs, not every such curve was filed as active; the % refers to the signal ratio). The method, boiled down: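 Ratiometric beta-lactamase FRET read-out came after 2 h substrate loading at room temperature. It followed 16 h compound treatment at 37C of GripTite HEK293T cells carrying a UAS-bla reporter, plated in 2% charcoal-stripped FBS medium.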
Sequence of Estrogen receptor beta (Homo sapiens) (Q92731 whole entry, looked up): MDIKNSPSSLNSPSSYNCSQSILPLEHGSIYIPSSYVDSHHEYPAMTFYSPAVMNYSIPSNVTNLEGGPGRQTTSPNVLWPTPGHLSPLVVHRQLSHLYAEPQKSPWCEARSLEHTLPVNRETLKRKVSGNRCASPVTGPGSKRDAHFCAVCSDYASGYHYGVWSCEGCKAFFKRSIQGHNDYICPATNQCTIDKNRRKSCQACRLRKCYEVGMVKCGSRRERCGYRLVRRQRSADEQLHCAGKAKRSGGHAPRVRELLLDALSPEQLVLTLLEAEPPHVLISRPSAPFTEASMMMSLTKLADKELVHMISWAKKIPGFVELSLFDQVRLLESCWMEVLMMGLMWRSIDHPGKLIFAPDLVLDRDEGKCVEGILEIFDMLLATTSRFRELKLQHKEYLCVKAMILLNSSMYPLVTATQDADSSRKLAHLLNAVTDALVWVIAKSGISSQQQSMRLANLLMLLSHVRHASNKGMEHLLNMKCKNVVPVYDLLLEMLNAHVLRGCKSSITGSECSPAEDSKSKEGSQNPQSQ

The nature of assay [11]: qHTS assay to identify small molecule agonists of the androgen receptor (AR) signaling pathway in the presence of an antagonist - cell viability counter screen (AID 1259379). Note: nearly all actives have a fitted effect of over 25% in size. Note: potency is the fitted concentration of half-maximal effect. The method, boiled down:
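Nilutamide-containing (3.0uM final) MDA-kb2 cultures, 3,000 cells/well, were treated with compounds across 15 concentrations. After 16 hr at 37C with no CO2, cell viability was determined by CellTiter-Fluor fluorescence in the luciferase assay wells.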

Assay [12] concerns the target Androgen receptor (Homo sapiens) (UniProt P10275). Briefly: qHTS assay to identify small molecule agonists of the androgen receptor (AR) signaling pathway in the presence of an antagonist (AID 1259381; calls by dose curve; note: nearly all actives have a fitted effect of over 15% in size). In short, it runs like this:
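Reporter-gene luminescence from MDA-kb2 cells exposed 16hr at 37C (0% CO2) to 15-point compound titrations with 3.0uM final nilutamide as AR antagonist.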

Assay [13] in a line: qHTS assay to identify small molecule antagonists of the estrogen receptor beta (ER-beta) signaling pathway - cell viability counter screen (AID 1259382). Note: series mostly up to about 92 µM; nearly all actives have a fitted effect of over 55% in size. The method, boiled down:
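Viability is scored by CellTiter-Glo luminescence (30 min, room temperature) in ER-beta-UAS-bla HEK293T wells already read for reporter fluorescence. Compound exposure lasts 16 hr at 37C alongside 1nM 17-beta-estradiol in charcoal-stripped serum medium.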

In assay [14] the target is Estrogen receptor (Homo sapiens) (UniProt P03372). The assay is described as follows: qHTS assay to identify small molecule agonists of the estrogen receptor alpha (ER-alpha) signaling pathway in the presence of an antagonist (AID 1259383; calls by dose curve; note: top concentration of the series differs between compounds; nearly all actives have a fitted effect of over 15% in size). The method, boiled down:
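Readout was ERE-driven luciferase luminescence in VM7Luc4E2 cells, which express full-length ER-alpha endogenously. Compounds were tested at 15 concentrations for 22hr alongside 10.0nM ICI-182,780 (final concentration).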

A short description of assay [15]: qHTS assay to identify small molecule antagonists of the estrogen receptor alpha (ER-alpha) signaling pathway using the BG1 cell line in the presence of 0.1 nM 17-beta-estradiol - cell viability counter screen (AID 1259241). Note: nearly all actives have a fitted effect of over 40% in size. The method, boiled down:
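Cytotoxicity counter-screen: live-cell protease activity measured by fluorescence (30 min reagent step) in the same wells. Cells were VM7Luc4E2 with endogenous ER-alpha and ERE-driven luciferase, treated 22 hr at 37C alongside 0.1 nM 17beta-estradiol final.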

The target in assay [16] is Estrogen receptor beta (Homo sapiens) (UniProt Q92731). The assay is described as follows: qHTS assay to identify small molecule antagonists of the estrogen receptor beta (ER-beta) signaling pathway (AID 1259378; active = well fitted inhibition curve with a large enough effect in the signal ratio in the repeat runs, not every such curve was filed as active; the % refers to the signal ratio). In short, it runs like this: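 ER-beta-UAS-bla HEK293T cells in 2% charcoal-stripped FBS medium treated with compound plus 1nM final 17-beta-estradiol for 16 hr at 37C. Beta-lactamase reporter read by FRET substrate fluorescence after 2 hours at room temperature.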

Assay [17] can be described thus: qHTS assay to identify small molecule agonists or antagonists of the thyroid stimulating hormone receptor (TSHR) signaling pathway - wild type cell line counter screen (AID 1259384; calls by dose curve). The method, boiled down: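 Wild-type Hek293 cells, 800/well, 18 h at 37C, then compound with Ro20-1724 for 30 min RT. cAMP by HTRF (cAMP-d2/anti-cAMP cryptate), 1 h RT, fluorescence read. 15 concentrations, triplicates.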

Assay [18] concerns the target Thyrotropin receptor (Homo sapiens) (UniProt P16473). Briefly: qHTS assay to identify small molecule antagonists of the thyroid stimulating hormone receptor (TSHR) signaling pathway (AID 1259385; calls by dose curve; note: nearly all actives have a fitted effect of over 20% in size). In short, it runs like this:
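TSHR-HEK293 cells (800/well) plated 18 h, then compounds with Ro20-1724 and TSH at 1.5 ng/mL final, 30 min at room temperature. cAMP quantified by HTRF (cAMP-d2/anti-cAMP-cryptate, 1 h); 15 concentrations in triplicate.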

A short description of assay [19]: qHTS assay to identify small molecule agonists of the estrogen receptor beta (ER-beta) signaling pathway - cell viability counter screen (AID 1259380). Note: nearly all actives have a fitted effect of over 30% in size. The method, boiled down: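 Steps: plate ER-beta-UAS-bla HEK293T cells, rest 6 hr; add compounds in DMSO; incubate 16 hr at 37C, 5% CO2; add FRET substrate 2 hr; add CellTiter-Glo, wait 30 min at room temperature; read luminescence.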

A short description of assay [20]: qHTS assay to identify small molecule phospholipidosis (PLD) inducers (AID 1259344; active = well fitted curve in the direction sought with a large enough effect; an effect the other way counts as inactive or inconclusive). In short, it runs like this:
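Image-based: LipidTOX Red pit count/intensity per well and per cell; HepG2, 24 h compound at 37 C, PFA fixation, Hoechst counterstain.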

Each structure is given as a SMILES string. Values joined by “and” are separate entries in the source; they are usually repeats but may differ in a detail not shown here. Identical values can stand only once. A number with no mark means an inactive call. Results filed as inconclusive are left out. Active and inactive are the calls of the source. Unless noted, calls come from the whole dose curve; as a rule, active = well fitted curve in the direction sought with a large enough effect in the repeat runs; inconclusive = weak or mixed curves; inactive = no such curve, though single readings can be large; an effect the other way counts as inactive or inconclusive.

Sequence of Thyrotropin receptor (Homo sapiens) (P16473 whole entry, looked up): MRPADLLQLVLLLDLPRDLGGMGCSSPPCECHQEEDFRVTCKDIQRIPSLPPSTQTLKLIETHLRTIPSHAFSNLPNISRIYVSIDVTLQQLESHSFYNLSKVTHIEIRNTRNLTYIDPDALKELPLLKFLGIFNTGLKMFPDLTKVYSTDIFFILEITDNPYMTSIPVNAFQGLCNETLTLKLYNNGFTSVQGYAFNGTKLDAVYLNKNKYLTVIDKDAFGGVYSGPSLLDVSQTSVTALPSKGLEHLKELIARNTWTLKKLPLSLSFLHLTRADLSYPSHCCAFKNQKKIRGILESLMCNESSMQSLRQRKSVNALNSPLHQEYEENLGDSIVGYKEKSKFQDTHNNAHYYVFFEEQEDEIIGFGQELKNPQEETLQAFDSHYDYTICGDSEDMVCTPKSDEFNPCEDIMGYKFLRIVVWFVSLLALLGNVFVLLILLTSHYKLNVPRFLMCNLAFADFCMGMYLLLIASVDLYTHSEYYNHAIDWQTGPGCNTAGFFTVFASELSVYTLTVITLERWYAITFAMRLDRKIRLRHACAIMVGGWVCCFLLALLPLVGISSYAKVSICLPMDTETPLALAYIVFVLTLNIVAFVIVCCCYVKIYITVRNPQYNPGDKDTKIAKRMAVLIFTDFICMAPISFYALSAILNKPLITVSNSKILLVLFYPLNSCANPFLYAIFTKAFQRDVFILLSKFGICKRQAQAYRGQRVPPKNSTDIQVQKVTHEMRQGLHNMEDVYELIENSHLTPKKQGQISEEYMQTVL
Sequence of Estrogen receptor (Homo sapiens) (P03372 whole entry, looked up): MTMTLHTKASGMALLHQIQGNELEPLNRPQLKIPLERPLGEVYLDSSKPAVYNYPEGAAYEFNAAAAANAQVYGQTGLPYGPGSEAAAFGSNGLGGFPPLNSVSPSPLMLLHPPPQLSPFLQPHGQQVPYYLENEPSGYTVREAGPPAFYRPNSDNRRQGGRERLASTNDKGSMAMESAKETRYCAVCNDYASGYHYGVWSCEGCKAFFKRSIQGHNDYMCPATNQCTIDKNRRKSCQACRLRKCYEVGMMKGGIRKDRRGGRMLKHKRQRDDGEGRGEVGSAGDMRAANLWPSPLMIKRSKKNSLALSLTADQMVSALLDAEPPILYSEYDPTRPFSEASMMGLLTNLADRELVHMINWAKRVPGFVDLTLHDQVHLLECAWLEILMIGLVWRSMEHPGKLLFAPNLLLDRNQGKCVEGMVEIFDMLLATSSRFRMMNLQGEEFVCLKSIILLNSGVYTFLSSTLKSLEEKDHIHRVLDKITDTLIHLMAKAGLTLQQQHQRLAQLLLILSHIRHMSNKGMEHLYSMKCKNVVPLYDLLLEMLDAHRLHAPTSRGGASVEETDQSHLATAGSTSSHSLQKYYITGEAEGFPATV
Sequence of Androgen receptor (Homo sapiens) (P10275 whole entry, looked up): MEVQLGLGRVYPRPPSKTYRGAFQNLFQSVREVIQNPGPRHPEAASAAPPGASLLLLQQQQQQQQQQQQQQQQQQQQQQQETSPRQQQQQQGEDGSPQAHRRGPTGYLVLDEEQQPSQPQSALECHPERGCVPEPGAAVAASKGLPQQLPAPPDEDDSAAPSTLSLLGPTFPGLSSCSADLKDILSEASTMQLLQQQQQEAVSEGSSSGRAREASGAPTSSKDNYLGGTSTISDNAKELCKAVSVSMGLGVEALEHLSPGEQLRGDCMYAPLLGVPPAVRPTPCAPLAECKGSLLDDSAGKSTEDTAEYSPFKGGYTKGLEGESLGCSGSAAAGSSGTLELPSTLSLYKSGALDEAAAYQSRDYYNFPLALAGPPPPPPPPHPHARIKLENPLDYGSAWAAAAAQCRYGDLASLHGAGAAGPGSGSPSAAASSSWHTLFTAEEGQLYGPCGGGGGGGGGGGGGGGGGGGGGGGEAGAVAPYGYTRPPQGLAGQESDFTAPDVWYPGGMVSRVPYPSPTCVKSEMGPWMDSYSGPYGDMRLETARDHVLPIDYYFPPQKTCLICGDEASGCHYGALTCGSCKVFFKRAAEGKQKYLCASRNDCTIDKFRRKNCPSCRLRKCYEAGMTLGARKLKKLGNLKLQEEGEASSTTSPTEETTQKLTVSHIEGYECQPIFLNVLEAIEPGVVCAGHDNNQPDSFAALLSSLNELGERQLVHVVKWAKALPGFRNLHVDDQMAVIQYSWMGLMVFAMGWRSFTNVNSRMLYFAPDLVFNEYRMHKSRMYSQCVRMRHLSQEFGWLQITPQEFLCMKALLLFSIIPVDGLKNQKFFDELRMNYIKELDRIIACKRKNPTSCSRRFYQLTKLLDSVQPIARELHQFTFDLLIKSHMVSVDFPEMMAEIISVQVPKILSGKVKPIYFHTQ

As for `CC(C)(C)N(NC(=O)c1ccc(Cl)cc1)C(=O)c1ccccc1`, the Potency entry in assay [1], in assay [2], in [3], in assay [4], in assay [5] and in assay [8] was “inactive” throughout. Further, the Potency result in assay [9], in assay [10], in assay [11], in assay [12], in assay [13] and in assay [14] was “inactive” in each case. The values for the Potency in assay [6] and in assay [7] were 2.71 µM (active) and 3.83 µM (active), respectively.
On to `Cc1nc(N(C)C)nc(OC(=O)N(C)C)c1C`, for which the Potency result in assay [15], in [3], in assay [4], in [5], in [6] and in assay [7] was “inactive” in each case. Moreover, the Potency entry in assay [8], in assay [9], in [10], in [16], in assay [11] and in assay [13] was “inactive” throughout. For the same compound, the Potency entry in assay [14] and in [18] was “inactive” in each case. Further, the call in assay [17] was inactive.
Take `COC(=O)Cc1ccccc1`: the Potency entry in assay [15], in assay [3], in assay [4], in assay [5], in [6] and in [7] was “inactive” each time. For the same compound, the Potency entry in assay [8], in assay [9], in [11], in assay [13] and in [14] was “inactive” throughout.
Regarding `O=C(CCl)CCl`, the Potency entry in assay [15], in [3], in [4], in assay [5], in assay [7] and in assay [8] was “inactive” throughout. The Potency entry in [10], in assay [16], in [19], in [14] and in assay [18] was “inactive” each time. Also, the Potency in assay [9] is 19.3 µM (active); in assay [11] it was 63.4 µM (active) and 48.6 µM (active). Besides, the result in assay [17] was inactive.
In the case of `CN[C@@H](C)[C@H](O)c1ccccc1`, the Potency result in [15], in assay [3], in assay [4], in assay [5], in [6] and in [7] was “inactive” in each case. The Potency entry in assay [8], in assay [9], in [16], in assay [11], in assay [19] and in assay [14] was “inactive” each time. Also, the Potency entry in assay [18] was “inactive”. The call in assay [20] and in assay [17] was inactive.
Regarding `COc1ccc2c(c1OC)C(=O)O[C@H]2[C@@H]1c2cc3c(cc2CCN1C)OCO3`, the Potency entry in [15], in assay [2], in [4], in [5], in assay [9] and in assay [16] was “inactive” each time. Further, the Potency entry in [11], in assay [19], in assay [12], in assay [13] and in assay [18] was “inactive” throughout. The result in [20] and in assay [17] was inactive. In addition, the Potency in assay [6] and in [7] was 5.96 µM (active) in each case.
Regarding `CC(C)c1ccc(NC(=O)N(C)C)cc1`, the Potency entry in assay [15], in assay [3], in assay [5], in [6], in assay [7] and in [8] was “inactive” each time. Moreover, the Potency result in assay [9], in assay [10], in [16], in assay [11], in [19] and in assay [13] was “inactive” in each case. Moreover, the Potency entry in assay [14] and in assay [18] was “inactive” throughout. Also, the Potency in assay [4] was 24.3 µM (active). The compound was called inactive in assay [17].

The values are drawn from PubChem BioAssay (Tox21).
